# Reference: PubChem BioAssay AID652042 (Broad Institute, 2013)
# Among all 1,100 compounds or so, about 350 (32%) were called active. Not all results are given here. Potency and affinity values are given separately. Values without a mark were called inactive. No rule for the calls is given here.
# Assay: viability loss in CEM21 cells – cell-based, CellTiter-Glo luminescence, cherry-picked, cytotoxicity control for viral fusion inhibitor project, dose response (AID 652042)
# Conditions: CellTiter-Glo ATP luminescence, 24 h; series mostly up to 35 µM; activity change, negative = cytotoxicity: at the top concentration
row,SMILES,"activity change, negative = cytotoxicity [%]"
1,C[C@H](CO)N1C[C@H](C)[C@H](CN(C)CC2CC2)Oc2ccc(NC(=O)Nc3ccc4c(c3)OCO4)cc2CC1=O,-1.32
2,C[C@H](CO)N1C[C@H](C)[C@H](CN(C)S(=O)(=O)c2ccc(Cl)cc2)Oc2ccc(NC(=O)Nc3ccc4c(c3)OCO4)cc2C1=O,-8.62
3,COc1ccc(CN(C)C[C@@H]2Oc3ccc(NC(=O)Nc4ccc(OC)cc4)cc3C(=O)N([C@H](C)CO)C[C@@H]2C)cc1,-7.84
4,C[C@H]1CN([C@@H](C)CO)C(=O)c2cc(NC(=O)Nc3ccc4c(c3)OCO4)ccc2O[C@H]1CN(C)S(=O)(=O)c1ccc(F)cc1,-0.195
5,COc1ccc(NC(=O)Nc2ccc3c(c2)CC(=O)N([C@@H](C)CO)C[C@H](C)[C@H](CN(C)S(=O)(=O)c2cccs2)O3)cc1,-13.2
6,COc1ccc(S(=O)(=O)Nc2ccc3c(c2)CC(=O)N([C@H](C)CO)C[C@H](C)[C@H](CN(C)S(=O)(=O)c2ccc(F)cc2)O3)cc1,-0.109
7,C[C@H](CO)N1C[C@H](C)[C@H](CN(C)S(=O)(=O)c2ccccc2)Oc2ccc(NC(=O)Nc3ccccc3)cc2CC1=O,-19.4
8,CC(C)NC(=O)Nc1ccc2c(c1)CC(=O)N([C@H](C)CO)C[C@H](C)[C@H](CN(C)S(=O)(=O)c1cccs1)O2,1.85
9,COc1ccc(Cl)cc1CC1(C)C(=O)Nc2ccc(S(=O)(=O)NC3CCCCC3)cc21 (centres undefined),-10.2
10,O=C(c1ccccc1)N1CCC(c2nc(-c3ccc(S(=O)(=O)NCC4CCCO4)cc3)no2)CC1 (centres undefined),-19.1
11,CC1CCN(C(=O)c2ncn3c2C(=O)N[C@H](C)C3)CC1,-0.958
12,Cc1nc2ncnn2c(N2CCCC(C(=O)Nc3ccc4c(c3)CCC4)C2)c1C (centres undefined),-9.92
13,O=C(Nc1ccc2c(c1)CCC2)C1CCN(c2c3c(nc4ncnn24)CCC3)CC1,-17.5
14,Oc1ccc(CNc2ccccc2F)c2cccnc12,-29.9
15,N#C/C(=N\Nc1ccc(Cl)cc1)C(=O)c1ccccc1,-32.3
16,O=C1c2cccc(OCc3ccc(F)cc3)c2CCN1Cc1ccccc1,-13.1
17,NC(=S)c1ccc(OCCCc2ccccc2)cc1,-14.8
18,C[C@@]12C(=O)N(CCc3c[nH]c4ccccc34)CC(=O)N1[C@H]1c3ccccc3OC[C@@H]1[C@@H]2c1ccccc1,-17.1
19,C[C@@]12C(=O)N(CC3CCCO3)CC(=O)N1[C@H]1c3cc(Cl)ccc3OC[C@@H]1[C@@H]2c1ccccc1 (some centres undefined),-8.94
20,COC(=O)CCn1nnc(-c2ccc(C(C)C)cc2)n1,6.71
21,COCC(=O)Nc1ccc2c(c1)C(=O)N(C)[C@H]1CC[C@H](CC(=O)NC3CCCC3)O[C@H]1CO2,-2.95
22,CC1=CC(C)(C)N(C(=O)c2ccccc2)c2ccc(C)cc21,-13.1

row,SMILES,"activity change, negative = cytotoxicity [%]"
1,COCC(=O)Nc1ccc2c(c1)C(=O)N(C)C[C@@H](OC)[C@@H](C)CN(C)[C@H](C)CO2,-2.08
2,CCOC1=C2[C@@H](CN(S(=O)(=O)c3ccccc3C)[C@H]2c2ccc(Cl)cc2)[C@H]2C(=O)NC(=O)[C@H]2C1,7.02
3,Cc1sc2ncnc(N3CCC(C(=O)Nc4cc(S(C)(=O)=O)ccc4Cl)CC3)c2c1C,-1.01
4,COC(=O)C1=C(C)N(CC2CC2)C(=O)N[C@H]1c1ccc(Br)cc1,-13.3
5,O=C(NCc1ccco1)c1ccc(Cn2c(=O)c3sccc3n(Cc3cccc(F)c3)c2=O)cc1,-4.41
6,CC[C@@]1(C(=O)OC)N[C@H](CN(C)C(=O)COc2ccccc2)[C@@H]2C(=O)N(Cc3ccccc3)C(=O)[C@@H]21,1.91
7,C[C@@H]1CN([C@@H](C)CO)C(=O)c2cc(C3=CCCC3)cnc2O[C@@H]1CN(C)Cc1ccc(C(=O)O)cc1,-7.71
8,C[C@H]1CN([C@@H](C)CO)C(=O)Cc2cc(N(C)C)ccc2O[C@H]1CN(C)Cc1ccc(Cl)c(Cl)c1,-11.3
9,O=C(NCc1ccccc1)c1ccc(C(=O)NCc2ccccc2)cc1,-1.78
10,C=C(C)c1cccc(C(C)(C)NC(=O)Nc2ccc(Cl)cn2)c1,0.575
11,Cc1ncccc1C(=O)N1CCCC(C(=O)c2ccc3c4c(cccc24)CC3)C1 (centres undefined),-1.97
12,CCOc1ccc(N(C)S(=O)(=O)c2cc(-c3cc(C)no3)ccc2C(C)C)cc1,-27.4
13,COc1ccc(NC(=O)c2ccc(Cl)c(S(=O)(=O)N3CCc4ccccc4C3)c2)cn1,-19.1
14,Cc1ccc(NC(=O)c2ccc(CN3CCc4ccccc4C3)cc2)cc1,-25.9
15,Cc1ccc2c(c1)c1c3n2CCN(CCC#N)C3CCC1 (centres undefined),1.35
16,CC(CCc1ccco1)NC(=O)CCc1nnc2ccc(NCc3ccccc3Cl)nn12 (centres undefined),-16.5
17,Cc1ccc(S(=O)(=O)N2CCC(=O)N(CCOC(=O)Nc3cccc(Cl)c3)CC2)cc1,-2.62
18,COc1ccc(C)cc1NC(=O)CCNS(=O)(=O)c1ccc2c(c1)CC(C)N2C(C)=O (centres undefined),9.67
19,COc1ccccc1Oc1ccc(S(=O)(=O)NCc2ccccn2)cc1,-8.66
20,O=C(C[C@H]1C[C@@H]2c3cc(NC(=O)C4CCOCC4)ccc3O[C@@H]2[C@@H](CO)O1)NCc1ccccc1F,-3.22
21,CC(C)CCN(N=O)[C@@H](Cc1ccccc1)CN(N=O)[C@@H](Cc1ccccc1)CN(C)N=O,-15.3
22,COc1ccc(-c2cc(=O)oc3c(C)c(O)ccc23)cc1,-5.8
